Laboratory results taken from the supplement of paper PMC10849652.
About 7,900 targets were measured; listed, in parts, are those with a hit and a random draw of the rest. About 0.6% of all pairs of compound and target were hits. Values without a mark were called inactive.

What was measured:
Test in all cases: log2 fold change, soluble protein after heating vs DMSO (PISA); higher = thermal stabilisation; K562 cells, 10 uM, 30 min; active = over 0.2 and 3.5 SD of the protein, either way, in both replicates (recomputed)
[1] = compound: NC(=O)Nc1cc(-c2cccc(F)c2)sc1C(=O)N[C@H]1CCCNC1
In short: (§1)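 K562 cells (2×10^6 cells/mL) were treated with 10 μM compound for 30 min, and aliquots were heated for 3 min over 48°C-58°C. Pooled aliquots were extracted in PBS with 0.5% NP-40 at 4°C, and the supernatant after 21,000xg for 90 min was measured by TMTpro 16plex LC-MS/MS with channel sums equalised. Reported thermal stability, relative to control samples and from duplicates, is a log2 fold change.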

[2] = compound: NC(=O)c1cnc(N[C@@H]2CCCC[C@@H]2N)nc1Nc1cccc(-n2nccn2)c1
In short: as §1

[3] = compound: NC1(c2ccc(-c3nc4ccn5c(=O)[nH]nc5c4cc3-c3ccccc3)cc2)CCC1
In short: as §1

[4] = compound: NCC(=O)Nc1ccc(-n2nc(C(F)(F)F)cc2-c2ccc3c(ccc4ccccc43)c2)cc1
In short: as §1

entinostat = compound: Nc1ccccc1NC(=O)c1ccc(CNC(=O)OCc2cccnc2)cc1 [entinostat]
In short: as §1

vorinostat = compound: O=C(CCCCCCC(=O)Nc1ccccc1)NO [vorinostat]
In short: as §1

citarinostat = compound: O=C(CCCCCCNC(=O)c1cnc(N(c2ccccc2)c2ccccc2Cl)nc1)NO [citarinostat]
In short: as §1

silmitasertib = compound: O=C(O)c1ccc2c(c1)nc(Nc1cccc(Cl)c1)c1ccncc12 [silmitasertib]
In short: as §1

[5] = compound: c1cc(OCCN2CCCCC2)cc(-c2n[nH]c3ccc(-c4nnc[nH]4)cc23)c1
In short: as §1

[6] = compound: O=C1NC(=O)C(c2cnc3ccccn23)=C1c1cn2c3c(cc(F)cc13)CN(C(=O)N1CCCCC1)CC2
In short: as §1

Chain of UniProt Q96FC9 (Q96FC9 whole entry, looked up): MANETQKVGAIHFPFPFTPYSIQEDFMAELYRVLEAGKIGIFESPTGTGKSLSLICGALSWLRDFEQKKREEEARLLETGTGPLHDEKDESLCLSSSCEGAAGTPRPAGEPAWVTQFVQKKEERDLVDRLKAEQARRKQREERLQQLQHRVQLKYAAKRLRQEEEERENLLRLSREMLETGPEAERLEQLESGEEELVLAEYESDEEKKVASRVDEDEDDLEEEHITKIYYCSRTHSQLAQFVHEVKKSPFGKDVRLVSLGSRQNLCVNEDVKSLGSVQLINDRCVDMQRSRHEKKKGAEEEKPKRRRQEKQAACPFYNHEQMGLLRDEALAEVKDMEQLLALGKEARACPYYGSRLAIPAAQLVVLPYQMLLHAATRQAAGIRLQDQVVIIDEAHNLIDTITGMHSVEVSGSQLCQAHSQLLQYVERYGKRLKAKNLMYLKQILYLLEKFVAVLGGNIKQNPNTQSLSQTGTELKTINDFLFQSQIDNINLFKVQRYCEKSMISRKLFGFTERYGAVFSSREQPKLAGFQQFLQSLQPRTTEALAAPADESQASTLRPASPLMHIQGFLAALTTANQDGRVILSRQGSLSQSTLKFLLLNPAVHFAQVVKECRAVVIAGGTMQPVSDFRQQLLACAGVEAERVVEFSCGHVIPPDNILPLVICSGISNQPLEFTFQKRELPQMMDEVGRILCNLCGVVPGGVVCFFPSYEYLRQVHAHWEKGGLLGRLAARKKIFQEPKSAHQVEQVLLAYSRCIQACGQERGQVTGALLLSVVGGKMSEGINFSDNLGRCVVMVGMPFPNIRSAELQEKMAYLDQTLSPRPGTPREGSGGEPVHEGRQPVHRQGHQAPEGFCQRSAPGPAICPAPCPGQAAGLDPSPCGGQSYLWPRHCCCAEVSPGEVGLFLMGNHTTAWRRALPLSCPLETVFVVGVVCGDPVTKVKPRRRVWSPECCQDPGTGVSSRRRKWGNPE
Chain of UniProt Q9NXF7 (Q9NXF7 whole entry, looked up): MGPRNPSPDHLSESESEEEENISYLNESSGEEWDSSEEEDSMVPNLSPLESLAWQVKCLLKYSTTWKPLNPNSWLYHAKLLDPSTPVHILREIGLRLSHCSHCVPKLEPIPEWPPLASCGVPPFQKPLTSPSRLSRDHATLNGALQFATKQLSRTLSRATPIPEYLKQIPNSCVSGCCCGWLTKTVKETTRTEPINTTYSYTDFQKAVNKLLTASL
Chain of UniProt Q9Y485 (Q9Y485 whole entry, looked up): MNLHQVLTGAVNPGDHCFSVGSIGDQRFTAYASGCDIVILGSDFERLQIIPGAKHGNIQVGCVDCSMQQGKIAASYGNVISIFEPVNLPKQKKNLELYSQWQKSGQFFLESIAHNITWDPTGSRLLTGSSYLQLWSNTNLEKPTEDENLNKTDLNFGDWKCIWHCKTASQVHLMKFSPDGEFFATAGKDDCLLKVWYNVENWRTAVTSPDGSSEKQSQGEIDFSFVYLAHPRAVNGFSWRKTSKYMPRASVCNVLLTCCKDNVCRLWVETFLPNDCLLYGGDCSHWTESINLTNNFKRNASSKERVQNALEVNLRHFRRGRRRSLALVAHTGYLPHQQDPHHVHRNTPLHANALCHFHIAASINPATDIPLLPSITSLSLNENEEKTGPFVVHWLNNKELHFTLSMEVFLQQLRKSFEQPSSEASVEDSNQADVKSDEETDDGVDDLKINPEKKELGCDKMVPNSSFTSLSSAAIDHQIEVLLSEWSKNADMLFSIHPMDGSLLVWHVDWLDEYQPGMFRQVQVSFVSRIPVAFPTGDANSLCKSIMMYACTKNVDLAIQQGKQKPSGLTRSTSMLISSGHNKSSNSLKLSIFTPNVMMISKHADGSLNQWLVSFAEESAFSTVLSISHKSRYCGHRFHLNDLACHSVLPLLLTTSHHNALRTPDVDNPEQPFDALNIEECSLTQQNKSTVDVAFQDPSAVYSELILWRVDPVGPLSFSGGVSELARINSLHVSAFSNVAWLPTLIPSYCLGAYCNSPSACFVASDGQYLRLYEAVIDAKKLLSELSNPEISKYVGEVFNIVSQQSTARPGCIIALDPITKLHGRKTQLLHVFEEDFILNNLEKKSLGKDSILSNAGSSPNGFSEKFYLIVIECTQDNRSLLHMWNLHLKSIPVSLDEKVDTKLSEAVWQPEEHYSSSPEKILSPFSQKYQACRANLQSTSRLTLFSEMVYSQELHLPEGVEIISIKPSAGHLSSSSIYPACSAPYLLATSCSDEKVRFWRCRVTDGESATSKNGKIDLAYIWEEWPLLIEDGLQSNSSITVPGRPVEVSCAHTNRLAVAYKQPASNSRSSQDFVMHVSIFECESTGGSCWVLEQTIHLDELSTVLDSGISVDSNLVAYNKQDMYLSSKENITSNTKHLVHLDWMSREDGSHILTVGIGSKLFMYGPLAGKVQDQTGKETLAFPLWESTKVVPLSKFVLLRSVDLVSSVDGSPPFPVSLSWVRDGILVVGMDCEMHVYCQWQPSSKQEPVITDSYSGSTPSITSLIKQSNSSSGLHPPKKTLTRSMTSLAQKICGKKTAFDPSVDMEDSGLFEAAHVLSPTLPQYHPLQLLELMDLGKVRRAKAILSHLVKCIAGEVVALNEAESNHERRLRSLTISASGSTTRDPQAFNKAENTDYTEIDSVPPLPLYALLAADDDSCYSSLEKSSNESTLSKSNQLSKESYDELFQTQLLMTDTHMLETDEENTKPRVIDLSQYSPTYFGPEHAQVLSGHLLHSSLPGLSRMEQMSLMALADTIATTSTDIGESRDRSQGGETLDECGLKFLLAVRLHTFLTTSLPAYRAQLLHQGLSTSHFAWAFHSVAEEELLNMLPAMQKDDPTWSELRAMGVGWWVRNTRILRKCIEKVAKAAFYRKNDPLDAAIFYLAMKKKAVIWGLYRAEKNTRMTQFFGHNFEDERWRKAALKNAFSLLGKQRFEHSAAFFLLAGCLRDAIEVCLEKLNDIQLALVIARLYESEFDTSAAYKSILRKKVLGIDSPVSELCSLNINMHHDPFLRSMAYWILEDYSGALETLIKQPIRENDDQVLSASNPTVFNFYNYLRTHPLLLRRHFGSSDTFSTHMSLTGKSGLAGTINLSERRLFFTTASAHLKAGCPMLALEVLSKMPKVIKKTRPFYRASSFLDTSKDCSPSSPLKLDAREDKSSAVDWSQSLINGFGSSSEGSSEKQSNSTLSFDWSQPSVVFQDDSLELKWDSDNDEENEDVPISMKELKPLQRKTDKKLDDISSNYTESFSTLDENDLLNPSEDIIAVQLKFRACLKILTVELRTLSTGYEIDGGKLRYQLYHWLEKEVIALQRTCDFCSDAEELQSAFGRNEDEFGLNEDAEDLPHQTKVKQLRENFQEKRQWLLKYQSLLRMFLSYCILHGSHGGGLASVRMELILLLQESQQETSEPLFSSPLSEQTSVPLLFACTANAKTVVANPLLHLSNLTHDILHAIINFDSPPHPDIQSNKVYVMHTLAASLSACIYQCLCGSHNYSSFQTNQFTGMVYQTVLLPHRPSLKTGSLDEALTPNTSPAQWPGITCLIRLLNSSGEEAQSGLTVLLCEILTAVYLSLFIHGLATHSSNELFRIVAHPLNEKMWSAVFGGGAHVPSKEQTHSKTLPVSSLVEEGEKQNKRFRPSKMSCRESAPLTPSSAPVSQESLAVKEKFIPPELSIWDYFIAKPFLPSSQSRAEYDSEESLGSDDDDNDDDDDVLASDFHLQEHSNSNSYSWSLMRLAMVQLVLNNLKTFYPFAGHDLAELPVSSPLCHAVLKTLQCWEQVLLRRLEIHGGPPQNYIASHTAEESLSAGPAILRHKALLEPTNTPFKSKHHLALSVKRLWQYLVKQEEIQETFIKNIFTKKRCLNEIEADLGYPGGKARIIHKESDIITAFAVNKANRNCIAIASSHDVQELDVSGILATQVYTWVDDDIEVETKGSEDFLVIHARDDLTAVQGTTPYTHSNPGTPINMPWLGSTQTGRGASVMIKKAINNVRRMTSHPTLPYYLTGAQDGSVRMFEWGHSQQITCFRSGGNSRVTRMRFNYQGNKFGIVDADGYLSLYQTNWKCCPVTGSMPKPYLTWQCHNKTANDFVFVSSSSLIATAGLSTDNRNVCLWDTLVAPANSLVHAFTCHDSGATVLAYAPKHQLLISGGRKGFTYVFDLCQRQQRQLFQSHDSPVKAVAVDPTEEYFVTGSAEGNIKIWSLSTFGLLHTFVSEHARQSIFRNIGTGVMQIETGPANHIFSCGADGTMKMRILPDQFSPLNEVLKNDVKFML
Chain of UniProt Q8NBI2 (Q8NBI2 whole entry, looked up): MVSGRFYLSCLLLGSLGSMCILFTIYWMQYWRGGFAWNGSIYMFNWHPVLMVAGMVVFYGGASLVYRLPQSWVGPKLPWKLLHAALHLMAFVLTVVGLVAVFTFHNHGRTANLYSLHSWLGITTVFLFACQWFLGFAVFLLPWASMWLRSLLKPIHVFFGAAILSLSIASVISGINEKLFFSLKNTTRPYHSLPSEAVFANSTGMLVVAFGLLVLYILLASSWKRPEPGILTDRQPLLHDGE
Chain of UniProt Q9HBU6 (Q9HBU6 whole entry, looked up): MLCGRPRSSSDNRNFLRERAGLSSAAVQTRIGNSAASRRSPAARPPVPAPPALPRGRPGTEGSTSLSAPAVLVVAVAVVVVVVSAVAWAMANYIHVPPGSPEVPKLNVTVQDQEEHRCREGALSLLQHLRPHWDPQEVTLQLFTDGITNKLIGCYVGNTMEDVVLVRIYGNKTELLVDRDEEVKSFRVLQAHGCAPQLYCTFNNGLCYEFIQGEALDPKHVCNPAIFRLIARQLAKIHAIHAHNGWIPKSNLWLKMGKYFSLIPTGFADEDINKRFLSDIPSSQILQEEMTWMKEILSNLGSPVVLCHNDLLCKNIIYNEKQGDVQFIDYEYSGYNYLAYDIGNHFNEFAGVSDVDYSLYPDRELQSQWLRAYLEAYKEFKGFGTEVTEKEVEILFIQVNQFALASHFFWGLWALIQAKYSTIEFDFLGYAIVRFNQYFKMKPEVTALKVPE
Chain of UniProt Q8N8J7 (Q8N8J7 whole entry, looked up): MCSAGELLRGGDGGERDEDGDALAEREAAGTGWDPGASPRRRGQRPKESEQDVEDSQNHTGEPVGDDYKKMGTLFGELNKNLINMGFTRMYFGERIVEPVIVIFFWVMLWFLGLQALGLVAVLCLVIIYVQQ

Target	log2 fold change [1]	log2 fold change [2]	log2 fold change [3]	log2 fold change [4]	log2 fold change (entinostat)	log2 fold change (vorinostat)	log2 fold change (citarinostat)	log2 fold change (silmitasertib)	log2 fold change [5]	log2 fold change [6]
FAM241A (UniProt Q8N8J7)	0.661 (active)	-0.033	-0.032	-0.004	0.424 (active)	-0.005	-0.09	0.045	-0.058	
DCAF6 isoform 3 (UniProt Q58WW2)	0	0.019	0.026	0.007	-0.005	0.003	0.021	0.045	-0.008	-0.009
FAM193B (UniProt Q96PV7)	0.22	-0.053		-0.014	0.25		0.032		-0.205	0.149
EGR1 (UniProt P18146)	-0.029	-0.346	0.345	0.066	0.091	-0.033		0.085		-0.109
DCAF16 (UniProt Q9NXF7)	-0.122	-0.109	-0.09	-0.036	0.02	0.004	0.07	0.082	-0.041	-0.09
DYNC1I2 isoform 2 (UniProt Q13409)	0.181	0	-0.037		-0.206		0.094	-0.154	-0.035	-0.127
EXOC7 (UniProt Q9UPT5)	0.009	-0.142	-0.223	-0.022	0.04	0.09	0.077	0.052	-0.012	0.028
EIF4G3 isoform 3 (UniProt O43432)	0.012	-0.092	-0.062	-0.016	0.01		-0.114	0.146	-0.515 (active)	
DAXX (UniProt Q9UER7)	0.093	-0.103		-0.08	-0.099	0.034	0.075		-0.076	
EXOSC10 (UniProt Q01780)	-0.49	-0.054	0.014	-0.189	-0.339	0.039	-0.125	0.041	0.01	-0.044
DMXL1 (UniProt Q9Y485)	-0.026	-0.075	-0.052	-0.015	0.033	0.069	0.005	0.04	-0.071	-0.007
EEF1A1 (UniProt P68104)	-0.046	0.084	0.091	0.191	-0.017		-0.04	-0.11	0.07	0.023
ELOC (UniProt Q15369)	-0.008	-0.011	-0.015	-0.008	0.024	0.024	0.036	-0.007	-0.053	-0.107
DLD (UniProt P09622)	0.003	0.007	-0.088	0.033	-0.013	-0.02	0.011	-0.042	-0.093	-0.004
EIF3J isoform 2 (UniProt O75822)	-0.094	-0.197	-0.102	0.023	-0.041			-0.11		0.002
DYNC1LI2 (UniProt O43237)	0.093	-0.021	0.206	-0.075	-0.026	0.075	-0.101	0.214	-0.108	0.158
DDX4 (UniProt Q9NQI0)	-1.13 (active)	0.01	0.297	-0.35	-0.405	-0.253	-0.146	0.171	-0.194	-0.273
DSN1 (UniProt Q9H410)	-0.026	-0.057	-0.166	-0.037	0.076		0.021	0.025	-0.081	-0.032
ESYT1 isoform 2 (UniProt Q9BSJ8)	0.062	0.004	-0.004	-0.044	0.086	0.122	0.033	0.041	-0.048	0.187
FAAP100 (UniProt Q0VG06)	0.009	0.039	-0.076	-0.031	-0.05	0.048	-0.012	-0.051	-0.053	0.197
EIF4G1 isoform 8 (UniProt Q04637)	-0.104	-0.273	-0.154	-0.106	0.185	0.116	0.058	-0.045	-0.269	0.194
DDX11 (UniProt Q96FC9)	-0.1	-0.099	-0.061	0.032	-0.009			0.191		-0.007
DOCK8 (UniProt Q8NF50)	-0.088	0.073	0.461	0.036	0.079	0.031	0.064	0.254	0.07	-0.12
ETNK1 (UniProt Q9HBU6)	0.25 (active)	0.011	-0.144	-0.057	0.089	-0.01	0.019	0.041	-0.084	0.208
EIF2AK1 (UniProt Q9BQI3)	-0.034	0.018	-0.023	0.001	0.129	-0.058		0		0.133
DCP2 (UniProt Q8IU60)	-0.076	0.009		-0.079	0.048					0.048
CYB561A3 isoform 2 (UniProt Q8NBI2)	-0.019	-0.075	-0.066		-0.004	-0.254	-0.081	0.04	0.035	
EDEM2 (UniProt Q9BV94)	0.004	-0.108	-0.054	-0.039	-0.003	0.001		0.027		-0.029
FADS3 (UniProt Q9Y5Q0)	-0.086	-0.096	-0.074	0.079	-0.06	0.024	0.022	-0.008	-0.034	0.259
DENND10 (UniProt Q8TCE6)	0.018	0	-0.089	-0.069	-0.076		0.07	0.037	0.054	0.073
